# PubChem BioAssay
# Several values for one entry are separate records, joined by “and”; a condition that tells them apart may be missing. Identical values can stand only once. Activity calls are given as the source filed them. Rule as the data show it, unless noted: active = inhibition above about 80%; inactive = the rest.
# Legend:
# [1] = RCMB18 cell growth, single agent and combined, cisplatin and BGB IC40 combos (AID 1671462); settings: RCMB18 medulloblastoma cells, stronger effect = higher value;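 also: cells exposed to compound for four days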
# [2] = CRL1545 cell growth, single agent and combined, cisplatin and BGB IC20 combos (AID 1671464); settings: CRL1545 osteosarcoma cells, stronger effect = higher value;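 also: cells exposed to compound for 96 hours before readout; 0% = vehicle DMSO and 100% = high DMSO killing control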
# F380Y = experiment: BK channel mutant inhibitors and activators – cell-based, U2OS BacMam, thallium flux, beta subunits, selectivity assay, profiling panel (AID 1259406;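 active = thallium flux through the channel raised or lowered by more than 3 SD from vehicle-only wells, actives on both sides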;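 also: initial slope of Thallos dye fluorescence rise after thallium is added; log ratio against the mean of 0.3% DMSO vehicle wells on the same plate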); settings: U2OS BacMam BK variants, at 30 µM
# F380Y/beta1 = experiment: as above; settings: U2OS BacMam BK variants, at 30 µM
# [3] = biological target: NAD(+) hydrolase SARM1 (Homo sapiens) (UniProt Q6SZW1); experiment: blocking NAD cleavage by SARM1 SAM-TIR – cell lysate, NAD-Glo luminescence (AID 1508614;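 active = compound whose remaining NAD level is above about 45 nM, limit read from the data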;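 also: higher remaining NAD means stronger inhibition of SARM1 NADase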); settings: SAM-TIR HEK293T lysate NADase, at 1 µM, stronger effect = higher value
# Sequence of NAD(+) hydrolase SARM1 (Homo sapiens) (Q6SZW1 whole entry, looked up): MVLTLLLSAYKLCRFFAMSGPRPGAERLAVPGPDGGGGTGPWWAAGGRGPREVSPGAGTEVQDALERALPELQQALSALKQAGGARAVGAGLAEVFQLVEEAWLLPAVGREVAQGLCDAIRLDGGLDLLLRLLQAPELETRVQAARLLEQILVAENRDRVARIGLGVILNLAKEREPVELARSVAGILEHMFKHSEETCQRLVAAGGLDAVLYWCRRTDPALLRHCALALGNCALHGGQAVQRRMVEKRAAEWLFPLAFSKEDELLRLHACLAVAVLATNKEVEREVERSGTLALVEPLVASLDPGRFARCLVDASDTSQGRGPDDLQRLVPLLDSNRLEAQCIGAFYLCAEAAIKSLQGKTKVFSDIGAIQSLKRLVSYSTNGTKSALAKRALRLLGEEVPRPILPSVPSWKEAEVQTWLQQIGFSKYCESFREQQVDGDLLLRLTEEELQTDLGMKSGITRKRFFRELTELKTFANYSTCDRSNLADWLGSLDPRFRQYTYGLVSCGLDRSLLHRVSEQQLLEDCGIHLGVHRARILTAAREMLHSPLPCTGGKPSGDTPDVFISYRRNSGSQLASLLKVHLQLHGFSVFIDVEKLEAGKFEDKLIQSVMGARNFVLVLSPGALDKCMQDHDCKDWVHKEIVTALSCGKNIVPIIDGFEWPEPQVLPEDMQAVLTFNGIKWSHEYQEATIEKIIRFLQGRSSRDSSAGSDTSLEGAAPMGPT
# [4] = galactose survival enhancers in mitochondrial complex I cybrids – cell-based, galactose medium, ATP luminescence, primary screen (AID 1645843;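 active = z-score of at least 1.8 in each of two replicates, scored against plate mean and spread of sample wells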;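 also: positive z means more ATP and so rescue of galactose-driven cybrid death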); settings: complex I mutant cybrid cells, 72 h, stronger effect = higher value
# [5] = growth inhibition, single agent or in combination, cell-based, chromothripsis tumors, cisplatin or BGB combos (AID 1671449); settings: LFS_MB_P medulloblastoma cells;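 also: cells exposed for 96 hours; 0% = vehicle DMSO and 100% = killing by high DMSO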
# [6] = growth inhibition, single agent and combos, cell-based, chromothripsis tumors, cisplatin or BGB combos (AID 1671450); settings: HDN33 neuroblastoma cells, stronger effect = higher value;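 also: cells exposed to compound for four days; 0% = vehicle DMSO and 100% = cell killing by high DMSO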
# [7] = growth inhibition, single agents and combos, ICB984, cell-based, cisplatin or BGB combos, synergistic combos for chromothripsis tumors (AID 1671451; call rule not given here;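 also: cells exposed for 96 hours before readout; 0% = vehicle DMSO and 100% = killing by high DMSO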); settings: ICB984 medulloblastoma cells, drug combinations, stronger effect = higher value
# [8] = growth inhibition, single agents and combos, LFS_MB_1R, cell-based, cisplatin or BGB combos, synergistic combos for chromothripsis tumors (AID 1671452); settings: LFS_MB_1R medulloblastoma cells, stronger effect = higher value;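 also: cells exposed for 96 hours before readout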
# [9] = growth inhibition, single agents and combos, HTB85, cell-based, BGB or cisplatin IC20 combos, synergistic combos for chromothripsis tumors (AID 1671453); settings: HTB85 osteosarcoma cells, drug combinations, stronger effect = higher value;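 also: cells exposed for 96 hours before readout; 0% = vehicle DMSO and 100% = high DMSO killing control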
# [10] = growth inhibition, single agents and combos, CRL2098, cell-based, BGB or cisplatin IC20 combos, synergistic combos for chromothripsis tumors (AID 1671454); settings: CRL2098 osteosarcoma cells, drug combinations, stronger effect = higher value;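 also: cells exposed for 96 h before readout; 0% = vehicle DMSO and 100% = killing by high DMSO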
# [11] = growth inhibition, single agents and combos, HD-MB03, cell-based, BGB or cisplatin IC20 combos, synergistic combos for chromothripsis tumors (AID 1671455; in the data active = inhibition above about 83%;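 also: 0% = vehicle DMSO and 100% = high DMSO as cytotoxic control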); settings: HD-MB03 medulloblastoma cells, stronger effect = higher value
# [12] = growth inhibition, single agents and combos, UWB1.289, cell-based, BGB or cisplatin combos, synergistic combos for chromothripsis tumors (AID 1671456); settings: UWB1.289 ovarian carcinoma cells, stronger effect = higher value;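 also: cells exposed to compound for four days; 0% = vehicle DMSO and 100% = killing by high DMSO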
# [13] = growth inhibition, single agents and combos, LFS_MB_2R, cell-based, cisplatin combos, synergistic combos for chromothripsis tumors (AID 1671457); settings: LFS_MB_2R medulloblastoma cells, stronger effect = higher value;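 also: cells exposed to compound for four days before readout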
# [14] = growth inhibition, MDA-MB-436, cell-based, BGB or cisplatin combos, synergistic combos for chromothripsis tumors (AID 1671458; call rule not given here;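 also: cells exposed for 96 hours; 0% = vehicle DMSO and 100% = killing by high DMSO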); settings: MDA-MB-436 breast carcinoma growth inhibition, drug combinations, stronger effect = higher value
# [15] = UWB1.289_BRCA1 ovarian cancer growth, cell-based, BGB or cisplatin combinations (AID 1671459); settings: UWB1.289 BRCA1 ovarian carcinoma, drug combinations, stronger effect = higher value
# [16] = drug combination toxicity in non-malignant astrocytes – cell-based, BGB or cisplatin IC20 combos, cytotoxicity control for chromothriptic childhood tumor combination screen (AID 1671460); settings: Human astrocytes, viability inhibition, drug combinations, at 0.5 µM, stronger effect = higher value;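 also: cells exposed to compounds for 96 hours before viability readout; 0% = vehicle and 100% = killing control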
# [17] = BT084 cell growth, single and combined drugs, ICGC_MB145, cisplatin and BGB IC40 combos (AID 1671461); settings: BT084 medulloblastoma cells, drug combinations, stronger effect = higher value;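 also: cells exposed to drugs for 96 hours; 0% = vehicle DMSO and 100% = high DMSO full killing control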
# [18] = measured here: BGB IC40 combination, at 0.05 µM
# [19] = measured here: combination with cisplatin, at 0.5 µM
# [20] = measured here: with BGB IC20 combination, at 0.5 µM
# [21] = measured here: with cisplatin IC20 combination, at 0.5 µM
# [22] = measured here: combination with BGB IC40, at 0.05 µM
# [23] = measured here: combination with cisplatin, at 5 µM
structure (smiles),measurement,setting,value
C[C@H]1COc2c(C3(N)CC3)c(F)cc3c(=O)c(C(=O)O)cn1c23,inhibition,[1]; at 0.5 µM,-18.8% (inactive)
same,inhibition,"[1]; cisplatin combo, at 5 µM",-20.9%
same,inhibition,[1]; [18],-11.8%
same,inhibition,[1]; [19],-24.3%
same,inhibition,"[1]; single agent, at 5 µM",-38.1%
same,inhibition,[2]; at 0.5 µM,9.56% (inactive)
same,inhibition,[2]; [20],-3.27%
same,inhibition,[2]; [21],14.1%
same,inhibition,"[2]; single agent, at 0.05 µM",-13.5%
same,inhibition,"[2]; single agent, at 5 µM",10.7%
same,log fold change Tl+ flux,F380Y,-0.0868 (inactive)
same,log fold change Tl+ flux,F380Y/beta1,0.0568 (inactive)
Cn1nnc2c(C(N)=O)ncn2c1=O,remaining NAD,[3],10 nM (inactive)
same,z-score,[4],-0.305 (inactive) and -0.09 (inactive) and 0.155 (inactive)
same,inhibition,"[5]; at 0.5 µM, stronger effect = higher value",-17.4% (inactive) and 18.8% (inactive)
same,inhibition,"[5]; measured here: combination with BGB IC20, at 0.005 µM",-10.2% and -21.6%
same,inhibition,"[5]; measured here: combination with BGB IC40, at 0.005 µM",14.1% and -10.5%
same,inhibition,[5]; [22],2.17% and -11.4%
same,inhibition,"[5]; measured here: combination with cisplatin, at 0.5 µM, stronger effect = higher value",-29.5% and 9.38%
same,inhibition,"[5]; measured here: combination with cisplatin, at 5 µM, stronger effect = higher value",-24.1% and -22.5%
same,inhibition,"[6]; BGB combo, at 5 µM",22.2% and -9.06%
same,inhibition,[6]; at 0.5 µM,13.3% (inactive) and -1.85% (inactive)
same,inhibition,"[6]; cisplatin combo, at 5 µM",6.08% and -19.1%
same,inhibition,[6]; [20],17.6% and 6.04%
same,inhibition,[6]; [21],10.1% and -5.64%
same,inhibition,"[6]; single agent, at 5 µM",14.8% and -8.19%
same,inhibition,"[7]; BGB IC20 combo, at 0.005 µM",-9.22% and 1.55%
same,inhibition,"[7]; BGB IC40 combo, at 0.005 µM",-2.52% and -17.2%
same,inhibition,"[7]; BGB IC40 combo, at 0.05 µM",-13.6% and -3.32%
same,inhibition,[7]; at 0.5 µM,-14.5% (inactive) and -3.73% (inactive)
same,inhibition,"[7]; cisplatin combo, at 0.05 µM",-17.6% and -3.32%
same,inhibition,"[7]; cisplatin combo, at 0.5 µM",-0.899% and 2.38%
same,inhibition,"[7]; cisplatin combo, at 5 µM",-10.6% and -15.5%
same,inhibition,"[7]; measured here: 5 uM single agent, at 5 µM",10.8% and -28.4%
same,inhibition,[8]; at 0.5 µM,-13.9% (inactive) and 3.35% (inactive)
same,inhibition,[8]; [22],-9.42% and 8.49%
same,inhibition,[8]; [19],-8.99% and 3.26%
same,inhibition,[8]; [23],-56.8% and -3.5%
same,inhibition,[9]; at 0.5 µM,6.66% (inactive) and -23.3% (inactive)
same,inhibition,"[9]; measured here: with BGB IC20, at 0.5 µM",9.09% and -44.6%
same,inhibition,"[9]; measured here: with BGB IC20, at 5 µM",6.52% and -4.64%
same,inhibition,"[9]; measured here: with cisplatin IC20, at 0.5 µM",-3.99% and -22.6%
same,inhibition,"[9]; measured here: with cisplatin IC20, at 5 µM",-15.9% and 29.4%
same,inhibition,"[9]; single agent, at 5 µM",7.64% and -1.96%
same,inhibition,[10]; at 0.5 µM,-9.21% (inactive) and -17.1% (inactive)
same,inhibition,"[10]; measured here: combination with BGB at IC20, at 0.5 µM",-17.8% and -2.5%
same,inhibition,"[10]; measured here: combination with cisplatin at IC20, at 0.5 µM",7.75% and -28.9%
same,inhibition,[11]; at 0.5 µM,-0.81% (inactive) and -5.74% (inactive)
same,inhibition,"[11]; measured here: combo with BGB at IC20, at 0.5 µM",-12.4% and -6.59%
same,inhibition,"[11]; measured here: combo with cisplatin at IC20, at 0.5 µM",4.26% and -10.3%
same,inhibition,[12]; at 0.5 µM,10.5% (inactive) and 0.13% (inactive)
same,inhibition,"[12]; measured here: inhibition with BGB combination, at 0.05 µM",4.75% and -18.9%
same,inhibition,"[12]; measured here: inhibition with cisplatin combination, at 0.05 µM",25.6% and -6.43%
same,inhibition,[13]; at 0.5 µM,7.22% (inactive) and -24.1% (inactive)
same,inhibition,[13]; [19],1.03% and -18.7%
same,inhibition,[13]; [23],8.16% and -14%
same,inhibition,[14]; at 0.5 µM,6.91% (inactive) and -16.3% (inactive)
same,inhibition,"[14]; measured here: BGB combination, at 0.5 µM",12.9% and -14.6%
same,inhibition,"[14]; measured here: BGB combination, at 5 µM",4.06% and -13.6%
same,inhibition,"[14]; measured here: cisplatin combination, at 0.5 µM",2.96% and -35.2%
same,inhibition,"[14]; measured here: cisplatin combination, at 5 µM",1.26% and -29.8%
same,inhibition,"[15]; BGB combination, concentration series, at 5 µM",6.41% and 2.63%
same,inhibition,[15]; at 0.5 µM,6.2% (inactive) and -1.71% (inactive)
same,inhibition,"[15]; cisplatin combination, concentration series, at 5 µM",-10.8% and 7.27%
same,inhibition,[16],14.2% (inactive) and -4.55% (inactive)
same,inhibition,[16]; measured here: combo with BGB IC20,6.32% and -9.95%
same,inhibition,[16]; measured here: combo with cisplatin IC20,16.8% and -6.6%
same,inhibition,[17]; at 0.5 µM,-1.52% (inactive) and -18.4% (inactive)
same,inhibition,"[17]; cisplatin combination, at 0.5 µM",-21% and -7.48%
same,inhibition,"[17]; cisplatin combination, at 5 µM",1.38% and -35.6%
same,inhibition,"[17]; measured here: BGB IC40 combination 0.05 uM, at 0.05 µM",-9.43% and 0.326%
same,inhibition,"[17]; single agent, at 5 µM",8.38% and -21.4%
same,inhibition,[1]; at 0.5 µM,-3.58% (inactive) and -13.6% (inactive)
same,inhibition,"[1]; cisplatin combo, at 5 µM",-29.7% and 13.3%
same,inhibition,[1]; [18],7.57% and -3.63%
same,inhibition,[1]; [19],-5.87% and -11.2%
same,inhibition,"[1]; single agent, at 5 µM",-2.81% and -25.8%
same,inhibition,[2]; at 0.5 µM,-15.1% (inactive) and -33.6% (inactive)
same,inhibition,[2]; [20],-16.2% and -3.96%
same,inhibition,[2]; [21],-16.4% and -48.4%
same,inhibition,"[2]; single agent, at 0.05 µM",-25.4% and 17.1%
same,inhibition,"[2]; single agent, at 5 µM",-10.6% and 18.5%
same,log fold change Tl+ flux,F380Y,-0.0478 (inactive)
same,log fold change Tl+ flux,F380Y/beta1,-0.022 (inactive)
